Source: PubChem BioAssay (Tox21)
Results filed as inconclusive are left out. The source made the active and inactive calls. Calls follow the shape of the dose curve; as a rule, active = well fitted cell-killing curve with a large enough effect in the repeat runs; inconclusive = weak or mixed curves, or effect the other way; inactive = flat fitted curve, though single readings scatter.

experiment: Caspase-3/7 induction in HepG2 cells by small molecules, qHTS cell viability counter screen (AID 1346981); conditions: CellTiter-Fluor fluorescence, 17 h; series mostly up to 92.4 µM; activity change, negative = cytotoxicity: at the top concentration; also: nearly all actives have a fitted effect of over 30% in size
Text: U.S. Tox21 Program National Center for Advancing Translational Sciences [NCATS] NIH Chemical Genomics Center [NCGC] U.S. Environmental Protection Agency [EPA] National Institutes of Environmental Health Sciences [NIEHS] National Toxicology Program [NTP] U.S. Food and Drug Administration [FDA] Tox21 Assay Overview: Apoptosis is a process of programmed cell death and plays a central role in the development of multicellular organisms. It is a highly regulated process and induces cell death by activating caspases, which are the members of cysteine aspartic acid-specific protease (caspase) family. Caspases involved in apoptosis are classified by their mechanism of action as initiator caspases (caspase-2, -8, -9 and -10) and executioner caspases (caspase-3, -6, and -7). Inhibition of apoptosis results in number of cancers, autoimmune diseases, inflammatory diseases and viral infection. To identify small molecule compounds that induce apoptosis, a homogeneous, luminescent Caspase-Glo 3/7 assay was used. Wild type HepG2 cells were used to screen Tox21 libraries for identifying caspase-3/7 activity inducers. Also cytotoxicity of the compounds was tested in parallel by measuring the cell viability using CellTiter-Fluor assay system in the same wells.
Tox21 Assay Protocol Summary: HepG2 cells were dispensed at 2,000 per well in 5uL of culture medium into white solid bottom 1536-well plates (Corning Life Sciences, Corning, NY) using a Multidrop Combi (Thermo Scientific, Waltham, MA) dispenser. The assay plates were incubated at 37 C and 5% CO2 for 5hr, and then 23nL of compounds dissolved in DMSO and positive control were transferred using a Pintool station ([…], San Diego, CA). The assay plates were incubated at 37C and 5% CO2 for 17hr. For cytotoxicity read, after 16hr incubation at 37C, 1uL CellTiter-Fluor reagent (Promega Corporation, Madison, WI) was added to each well of the assay plates using Flying Reagent Dispenser (FRD, Aurora Discovery, San Diego, CA). After 1hr incubation at 37C and 5% CO2, the fluorescence signal was quantified using a ViewLux plate reader (PerkinElmer, Shelton, CT).
% is scaled to controls: 0 for no effect and ±100 for the full control effect; potency is read from the fitted curve at half-maximal effect.

Compound	activity change, negative = cytotoxicity	Potency
CO[C@@H]1[C@H](OC(=O)/C=C/C=C/C=C/C=C/C(=O)O)CC[C@]2(CO2)[C@H]1[C@@]1(C)O[C@@H]1CC=C(C)C	-3.15% (inactive)	–
Brc1c2ccccc2c(Br)c2ccccc12	5.61% [at 8.39 µM] (inactive)	–
CC(C)(CO)[N+](=O)[O-]	3.7% (inactive)	–
CN(C)CCN(Cc1ccccc1)c1ccccn1	-8.52% [at 42.5 µM] (inactive)	–
O=C1C(O)=C(O)C(=O)C(O)=C1O	-0.681% [at 42.5 µM] (inactive)	–
COCC(C)OC(C)=O (stereo not given)	7.88% (inactive)	–
Nc1ccc(S(=O)(=O)Nc2ccccc2)cc1	0.631% [at 42.5 µM] (inactive)	–
CCCn1cnc2c1c(=O)n(CCCCC(C)=O)c(=O)n2C	6.72% [at 42.5 µM] (inactive)	–
Cc1ccc(C(=O)Oc2ccc(C(O)CNC(C)(C)C)cc2OC(=O)c2ccc(C)cc2)cc1 (stereo not given)	-8.48% [at 42.5 µM] (inactive)	–
CN(C)c1ccc(/C=C/c2ccc([N+](=O)[O-])cc2)cc1	14.3% [at 8.39 µM] (inactive)	–
CCOc1ccc(O)cc1	0.842% (inactive)	–
Cc1cc(C(=O)O)ccc1[N+](=O)[O-]	-1.54% (inactive)	–
O=C(OCCc1ccccc1)c1ccccc1	-1.2% (inactive)	–
CC(CSC(=O)c1ccccc1)C(=O)N1C[C@@H](Sc2ccccc2)C[C@H]1C(=O)O (stereo not given in full)	-2.03% [at 19 µM] (inactive)	–
CC(=O)NO	-4.58% [at 42.5 µM] (inactive)	–
NS(=O)(=O)c1ccc(N2CCCCS2(=O)=O)cc1	6.04% [at 42.5 µM] (inactive)	–
CC(C)=CCC/C(C)=C/CC/C(C)=C/CO	-5.42% (inactive)	–
O=C(O)CC(=O)C(=O)O	0.726% (inactive)	–
CC(C)Cc1ccc(C(C)C(=O)OCc2ccccn2)cc1 (stereo not given)	7.05% [at 42.5 µM] (inactive)	–
COc1cc(Cl)ccc1Oc1ccc(Cl)cc1Cl	4.48% (inactive)	–

Compound	activity change, negative = cytotoxicity	Potency
CCCCCCCCCCO[C@@H]1O[C@H](CO)[C@@H](O)[C@H](O)[C@H]1O	1.64% (inactive)	–
CCCC(=O)Nc1ccc(O)c(C(C)=O)c1	6.34% [at 42.5 µM] (inactive)	–
O=P(O)(OCc1ccccc1)OCc1ccccc1	6.02% (inactive)	–
CCCCCC[C@@H](O)C/C=C\CCCCCCCC(=O)OC	2.07% (inactive)	–
CN1C[C@H]2c3ccccc3Oc3ccc(Cl)cc3[C@@H]2C1	-13.2% [at 42.5 µM] (inactive)	–
ClCCOCCOCCCl	6.14% (inactive)	–
O=C(O)c1ccc(-n2nc(-c3ccccc3O)nc2-c2ccccc2O)cc1	-13.5% [at 42.5 µM] (inactive)	–
O=C1c2ccccc2S(=O)(=O)N1CCCCN1CCN(c2ncccn2)CC1	-2.96% [at 42.5 µM] (inactive)	–
C1CCCNCCC1	-2.96% (inactive)	–
Cc1oc(-c2ccccc2)nc1CCOc1cccc2c1ccn2CCC(=O)O	–	34.4 µM (active)
CC(C)Nc1ccc(NC(C)C)c2c1C(=O)c1ccccc1C2=O	–	16 µM (active)
Cc1ccc(N=Nc2c(O)c(C(=O)O)cc3ccccc23)c(S(=O)(=O)O)c1	–	29.7 µM (active)
O=C(O)C1(C(=O)O)CCC1.[NH2-].[NH2-].[Pt+2]	5.57% [at 42.5 µM] (inactive)	–
C=C(C)C(=O)OCC	4.08% (inactive)	–
CCC(Cl)CCC(Cl)C(Cl)CC(Cl)C(Cl)C(Cl)CCl (stereo not given)	12.6% (inactive)	–
CCCCCCCC#N	-0.744% (inactive)	–
CNC(=O)CN(CCN(CCN(CC(=O)[O-])CC(=O)NC)CC(=O)[O-])CC(=O)[O-].O.[Gd+3]	-1.4% [at 42.5 µM] (inactive)	–
O=C1CCC(=O)O1	1.36% (inactive)	–
CC(CC=O)c1ccccc1 (stereo not given)	-2.45% (inactive)	–
C/C=C/C(=O)CC	-1.71% [at 19 µM] (inactive)	–
